Structures are written as SMILES. Out of some 320,000 compounds screened, about 2,100 (0.66%) were called active. Inconclusive results (about 53%) are left out. Calls come from the whole dose curve; as a rule, active = well fitted inhibition curve with a large enough effect in the signal ratio, with a control signal flat (not every such curve was filed as active); inconclusive = small, poorly fitted or top-dose-only effect, or effect the other way, or a change in a side signal; inactive = flat fitted curve, though single readings scatter; the % refers to the signal ratio. What follows is part of a selection rich in actives, with near analogues and random picks from the rest.
Potency is the fitted concentration of half-maximal effect.

The assay can be described thus: qHTS Assay for Lipid Storage Modulators in Drosophila S3 Cells.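 For cell number change: cells counted by Cell Tracker Red CMTPX staining in the red channel.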 For lipid storage change, negative = inhibition: % is set by controls: 0 for no effect and ±100 for the full control effect. As to conditions: BODIPY lipid droplet fluorescence, 18-24 h, cells fed with added oleic acid; cell number change: measured here: cell count max response; series mostly up to 46.1 µM; lipid storage change, negative = inhibition: at the top concentration. The method, boiled down: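 Drosophila S3 cells got compounds at several concentrations plus oleic acid (400 uM solution). Laser-scanning cytometry with 488 nm excitation read lipid droplets at 500-530 nm and cells at 575-640 nm. Percent activity was relative to 20 uM Triacsin C.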
Turning to `Cc1cc(=O)n2nc(N3CCCC(C(=O)N4CCN(C)CC4)C3)sc2n1` (stereo not given), the “lipid storage change, negative = inhibition” value is 2.59% (inactive) and the cell number change stood at -3.39%.

As to `O=C(NC(Cc1ccccc1)C(=O)O)/C(=C\c1cccc([N+](=O)[O-])c1)NC(=O)c1ccco1` (stereo not given), the molecule was classed as inactive.

For the molecule `O=C(NCc1cccc(Cl)c1)c1cccc(C(F)(F)F)c1`, the molecule was classed as inactive and the cell number change was -1.35%.

Turning to `COc1ccc(OCC(=O)N/N=C/C2CC=CCC2)cc1` (stereo not given), the “lipid storage change, negative = inhibition” value is 24.9% (inactive) and the cell number change was -11.3%.

Take `Fc1ccccc1C(c1nnnn1C1CCCC1)N1CCN(Cc2ccccc2)CC1` (stereo not given): the call was inactive and the cell number change is -15.7%.

`O=C(c1cccc(COc2cccc3ccccc23)c1)N1CCCC1`: the “lipid storage change, negative = inhibition” value was 0.849% (inactive) and the cell number change was -5.05%.

With `CC(NC(=O)c1cc(S(=O)(=O)N2CCCC2)ccc1Cl)c1ccccn1` (stereo not given), the “lipid storage change, negative = inhibition” value was 11.6% (inactive) and the cell number change stood at 12.8%.

`CCc1cc(=O)oc2c(C)c(OC(C)C(=O)N3CC[C@@]4(O)CCCC[C@H]4C3)ccc12` (stereo not given in full): the “lipid storage change, negative = inhibition” value was 3.29% (inactive) and the cell number change is 14.6%.

Regarding `O=C(O)c1ccc(-c2nc(-c3ccc(Cl)c(Cl)c3)cs2)cc1`, the “lipid storage change, negative = inhibition” value was 8.4% (inactive) and the cell number change is 6.89%.

With `CCn1c(=O)cc(SCC(=O)NCc2ccccn2)c2ccccc21`, the “lipid storage change, negative = inhibition” value is -9.58% (inactive).

For the molecule `Cc1nc2ccc(NS(=O)(=O)c3ccccc3F)cc2s1`, the “lipid storage change, negative = inhibition” value was 12.6% (inactive) and the cell number change is 3.06%.

As to `c1ccc(CN(Cc2ccco2)C(c2ccncc2)c2nnnn2C2CCCC2)cc1` (stereo not given), the molecule was called inactive.

Take `COc1cccc(C(=O)Nc2nnc(S(=O)(=O)N(C)Cc3ccc(F)cc3)s2)c1`: the Potency is 29.1 µM (active) and the cell number change is -17.9%.

As to `OCCC1CN(Cc2ccncc2)CCN1C1CCCC1` (stereo not given), the “lipid storage change, negative = inhibition” value was -2.02% (inactive) and the cell number change is -1.79%.

In the case of `COC(=O)CC1NCCNC1=O` (stereo not given), the Potency was 0.0326 µM (active) and the cell number change was -8.44%.

With `COc1ccc(Nc2ccc([N+](=O)[O-])cn2)cn1`, the Potency is 16.4 µM (active) and the cell number change was -5.41%.

On to `O=C(c1cc(-c2ccc3c(c2)OCO3)on1)N1CCN(c2ccc(F)cc2)CC1`, for which the “lipid storage change, negative = inhibition” value is 17.2% (inactive) and the cell number change came out at 27.5%.

On to `COCCn1c(=O)[nH]c2cc(C(=O)NC(C)C)ccc2c1=O`, for which the “lipid storage change, negative = inhibition” value is 9.58% (inactive) and the cell number change was 2.66%.

`Cc1ccc(Cl)c(OCCCCN(C)Cc2ccccc2)c1`: the “lipid storage change, negative = inhibition” value is -10.2% (inactive) and the cell number change is -11.3%.

Regarding `COc1ccc(C(=O)NCCCCNC(=O)c2ccc(OC)c(OC)c2)cc1OC`, the “lipid storage change, negative = inhibition” value was 17.3% (inactive) and the cell number change was 11.4%.

`Cc1ccc(S(=O)(=O)NNC(=O)c2csnn2)cc1`: the “lipid storage change, negative = inhibition” value is -10.6% (inactive).

On to `COc1ccc(NC(=O)C2CCN(S(=O)(=O)c3c(C)noc3C)CC2)cc1OC`, for which the “lipid storage change, negative = inhibition” value was -10.7% (inactive) and the cell number change was 0.165%.

With `COc1ccc(S(=O)(=O)N(C)c2ccc(C(N)=O)cc2)cc1`, the Potency was 18.4 µM (active).

With `CCCCS(=O)(=O)N1CCCC(C(=O)NCCc2ccccc2)C1` (stereo not given), the “lipid storage change, negative = inhibition” value was -13.4% (inactive) and the cell number change stood at -7.87%.

Turning to `COc1ccc(OC)c(NC=C2C(=O)OC3(CCCCC3)OC2=O)c1`, the outcome was inactive and the cell number change is -8.05%.

With `COc1ccc(OCc2nnc(SCC(=O)NC3CC3)n2C)cc1`, the “lipid storage change, negative = inhibition” value is 16.1% (inactive) and the cell number change is 16.2%.

As for `Cc1cccc(C)c1NC(=S)N(CCN(C)C)Cc1cccs1`, the “lipid storage change, negative = inhibition” value is 0.695% (inactive) and the cell number change was -10.3%.

On to `Cc1cc(Cl)c(Cl)cc1S(=O)(=O)NCCCn1ccnc1`, for which the Potency was 6.51 µM (active) and the cell number change was -5.8%.

Consider `CC(C)CCNC(=O)CN(Cc1ccc2c(c1)OCO2)C(=O)CCC(=O)Nc1ccccn1`, for which the “lipid storage change, negative = inhibition” value was 11.2% (inactive) and the cell number change came to 2.93%.

On to `CCCNC(=O)c1ccc2c(c1)S(=O)(=O)c1ccccc1C2=O`, for which the “lipid storage change, negative = inhibition” value is -27.4% (inactive) and the cell number change came to 6.31%.

Consider `Cc1cc(C)c(C#N)c(OCC(=O)Nc2ccccc2)n1`, for which the “lipid storage change, negative = inhibition” value was 0.134% (inactive) and the cell number change stood at 11.6%.

Turning to `CCOC(=O)c1cccc(NC(=O)c2ccc(NC(=O)C3CCCO3)cc2)c1` (stereo not given), the Potency was 14.6 µM (active) and the cell number change was -4.84%.

On to `O=C(N/N=C/c1c[nH]c2ccccc12)c1ccn(Cc2ccc(Cl)cc2Cl)n1`, for which the “lipid storage change, negative = inhibition” value is -4% (inactive) and the cell number change came out at -11.1%.

As for `CCOC(=O)c1cc(NC(=O)Cc2ccc(S(=O)(=O)N3CCOCC3)s2)cc(C(=O)OCC)c1`, the Potency was 1.16 µM (active) and the cell number change worked out at -15.4%.

As to `COc1ccccc1CC(=O)NCCc1c[nH]c2ccccc12`, the Potency is 0.231 µM (active) and the cell number change is 10.3%.

With `O=C(O)c1ccc(COc2ccc([N+](=O)[O-])cc2)o1`, the molecule was called inactive.

On to `CCCCN(C(=O)C1CCCC1)c1c(N)n(CCC)c(=O)[nH]c1=O`, for which the “lipid storage change, negative = inhibition” value is -1.72% (inactive) and the cell number change amounted to 10.4%.

As for `O=C(Nc1ccc(N2CCOCC2)cc1)C1CC1`, the “lipid storage change, negative = inhibition” value was 11.2% (inactive) and the cell number change was 20.3%.

For `O=C(c1ccc(NC(=O)C2(c3ccccc3)CCOCC2)cc1)N1CCOCC1`, the Potency is 23.1 µM (active) and the cell number change was -1.58%.

With `Cc1nc(-c2ccccc2)sc1-c1nc(-c2ccncc2)ncc1S(=O)(=O)c1ccccc1`, the “lipid storage change, negative = inhibition” value was -6.13% (inactive) and the cell number change was 12.5%.

For the molecule `O=C(C1CCC1)N1CCN(c2ccc(C(F)(F)F)cc2[N+](=O)[O-])CC1`, the Potency was 0.58 µM (active) and the cell number change is 4.32%.

In the case of `Cc1ccc(S(=O)(=O)NC(CC(=O)n2nc(C)cc2C)c2ccccc2)cc1` (stereo not given), the result was inactive.

With `COc1cccc(-c2nc(-c3ccccn3)no2)c1`, the “lipid storage change, negative = inhibition” value was 4.98% (inactive) and the cell number change is -6.27%.

For the molecule `CCN(CC)N=Nc1ccc(S(N)(=O)=O)cc1`, the “lipid storage change, negative = inhibition” value is 14.8% (inactive) and the cell number change was -10.8%.

Take `CCN1CCN(c2ccc([N+](=O)[O-])c(Sc3nc4ccccc4[nH]3)c2)CC1`: the “lipid storage change, negative = inhibition” value was -3.58% (inactive) and the cell number change came out at -7.24%.

Turning to `Cc1cc(NC(=O)COC(=O)CCC(=O)c2ccc(F)cc2)no1`, the “lipid storage change, negative = inhibition” value is -10.1% (inactive) and the cell number change amounted to 5.31%.

The values are drawn from PubChem BioAssay AID2685 (National Center for Advancing Translational Sciences (NCATS), 2010).
